From PubChem BioAssay (NCI)
Compounds without any hit were thinned out: in the full panel of roughly 83,000, 20% have a hit.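 Cells were grown in 96-well plates and exposed to the test compound at a single concentration for 48 hours; results are reported as percent growth, with values below 10 considered active.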 A number with no mark means an inactive call. Activity calls are given as the source filed them.

Columns and labels:
Assay in all cases: NCI-60 one-dose screen, 48 h (100 = growth as untreated, 0 = no growth, -100 = all killed)
[1] = tested on: NCI-H23 lung; details: 10 µM unless noted
[2] = tested on: NCI-H226 lung; details: 10 µM unless noted
[3] = tested on: NCI-H322M lung; details: 10 µM unless noted
[4] = tested on: HOP-62 NSCLC; details: 10 µM unless noted
[5] = tested on: NCI-H460 lung; details: 10 µM unless noted
[6] = tested on: HOP-92 NSCLC; details: 10 µM
[7] = tested on: NCI-H522 lung; details: 10 µM unless noted
[8] = tested on: A549/ATCC NSCLC; details: 10 µM unless noted
[9] = tested on: 786-0 renal; details: 10 µM unless noted
[10] = tested on: COLO 205 colon; details: 10 µM unless noted
[11] = tested on: DU-145 prostate; details: 10 µM unless noted
[12] = tested on: K-562 leukemia; details: 10 µM unless noted
[13] = tested on: MALME-3M melanoma; details: 10 µM unless noted
[14] = tested on: MDA-MB-231 breast; details: 10 µM unless noted
[15] = tested on: SF-268 CNS; details: 10 µM unless noted
[16] = tested on: SF-295 CNS; details: 10 µM unless noted
[17] = tested on: SF-539 CNS; details: 10 µM unless noted
[18] = tested on: UACC-257 melanoma; details: 10 µM unless noted

Row | Compound | growth [1] | growth [2] | growth [3] | growth [4] | growth [5] | growth [6] | growth [7] | growth [8] | growth [9] | growth [10] | growth [11] | growth [12] | growth [13] | growth [14] | growth [15] | growth [16] | growth [17] | growth [18]
1 | CCOC(=O)c1c(NC(=O)c2ccccc2C(F)(F)F)sc2c1CCC(=O)C2 | 23.3% | 60.8% | 113% | 64.8% | 33.3% | 40.1% | 5.03% (active) | 97.5% | 104% | 56.7% | 95.3% | 12.8% | 73% | 15.2% | 22.9% | 41.6% | -6.66% (active) | 98.9%
2 | C=CCn1c(SCC(=O)Nc2ccc(C(=O)/C=C/c3cc(OC)c(OC)c(OC)c3)cc2)nnc1-c1c[nH]c2ccccc12 | -11% (active) | -4.91% (active) | 53% | 70.5% | 3.42% (active) | 63.7% | 35.7% | 34.7% | 23.1% | 73.1% | 13.2% | 3.04% (active) | 68.6% | 23% | 33.1% | 68.1% | -16.2% (active) | 73%
3 | COc1cc2c(cc1OC)C(Sc1ccc(C)cc1)c1c(nc(N)c(C#N)c1N)O2 (stereo unspecified) | -74.1% (active) | -1.22% (active) | -93.9% (active) | -1.58% (active) | -54.9% (active) | -31.8% (active) | -29% (active) | -38% (active) | -78.9% (active) | -28.5% (active) | -83% (active) | 4.48% (active) | -70.7% (active) | -41.4% (active) | -54.5% (active) | -84.1% (active) | -86.3% (active) | -35.2% (active)
4 | CCn1c2ccccc2c2cc(-n3nncc3-c3ccccc3)ccc21 | 7.25% (active) | 47.8% | 45.1% | 66% | 0.528% (active) | 57.8% | 4.55% (active) | 24.5% | 31.6% | -10.9% (active) | 13.3% | 10.3% | 56.3% | 27.2% | 35.2% | 15.7% | -17.7% (active) | 85.4%
5 | COc1ccccc1NC1=C(Cl)C(=O)c2nc(C)ccc2C1=O | -8.37% (active) | 29.6% | 71.1% | 74.1% | 70.8% | -83.8% (active) | -48.5% (active) | 101% | 9.17% (active) | 111% | -57.3% (active) | -21.1% (active) | -55.9% (active) | -57.3% (active) | 47.4% | 96.6% | 1.78% (active) | -82.7% (active)
6 | O=C1[C@@H]2Cc3c([nH]c4ccccc34)[C@H](c3c(Cl)cccc3Cl)N2C(=O)CN1C1CCN(CC2CCCCC2)CC1 | 91.3% | 85.9% | 83.5% | 104% | 12.7% | 64.8% | 24.1% | 64.4% | 46.6% | 96.2% | 34.4% | 1.73% (active) | 80.6% | 50% | 75.2% | 105% | 68.8% | 91.4%
7 | C#Cc1nc(/C=C/C(=O)c2nccn2C)cs1 | -69.3% (active) | 4.67% (active) | 28.5% | -44.9% (active) | -47.2% (active) | -71% (active) | -60.1% (active) | -3.96% (active) | -65.9% (active) | -30.6% (active) | -45.6% (active) | -16.8% (active) | -75.6% (active) | -64.7% (active) | -54.2% (active) | -87.8% (active) | -82.7% (active) | -19% (active)
8 | CC/C(=C/c1cc(OC)ccc1O)c1ccc2cc(OC)ccc2[o+]1 | 64.2% | 78% | 84.2% | 69.8% | 33.6% | 71% | 24.2% | 58.3% | 65.9% | 56.1% | 68.6% | 20.3% | 53.1% | 66.2% | 61.6% | 52.2% | 52.7% | 65.6%
9 | CCOC(=O)C(=O)/C(=C\c1ccc(Cl)cc1)C(=O)N1C(=S)NC(=O)C1CC(C)C (stereo unspecified) | 96.5% | 92% | 95.3% | 95.6% | 102% | 86.8% | 91.7% | 104% | 103% | 109% | 85.2% | 102% | 99.8% | 90.8% | 100% | 99.9% | 103% | 105%
10 | CC1(C)CC[C@]23CC[C@]4(C)[C@H](CC[C@@H]5[C@@]6(C)CCCN(CO)C(C)(C)[C@@H]6CC[C@]54C)[C@H]2[C@H]1OC3 | 86.4% | 94.8% | 71.9% | 98.9% | 1.75% (active) | 77.5% | 94.9% | 76.8% | 83.8% | 0.57% (active) | 50.7% | 2.86% (active) | 101% | 65.9% | 97.5% | 112% | 84.6% | 110%
11 | O=C(O)c1ccc(-n2cc(CNc3cccc(Cl)c3)c(-c3ccc(F)cc3)n2)cc1 | 101% | 112% | 103% | 101% | 98% | 105% | 92.2% | 92.7% | 110% | 120% | 102% | 76.4% | 82.8% | 91.7% | 109% | 87.6% | 96.1% | 96.8%
12 | COc1ccc([C@H]2c3[nH]c4ccccc4c3C[C@H]3C(=O)N(C4CCN(Cc5c(Cl)cccc5Cl)CC4)CC(=O)N23)c(OC)c1 | 98% | 92.9% | 94.5% | 93.2% | 99.1% | 79.4% | 87.2% | 91.1% | 101% | 109% | 110% | 92.7% | 90.6% | 93% | 85.6% | 106% | 101% | 116%
13 | ClC(Cl)c1nc(-c2ccco2)n2nc(-c3ccccc3)cc2n1 | 49.8% | 97.5% | -19.4% (active) | -1.03% (active) | -22.1% (active) | -9.05% (active) | 91.3% | -2.21% (active) | 69.3% | -17% (active) | -24.8% (active) | 50.6% | 107% | -11.1% (active) | 24.3% | -15.4% (active) | -7.97% (active) | 54%
14 | O=C(CNc1nc(-c2cccc([N+](=O)[O-])c2)cs1)Nc1cccc(Cl)c1 | 96% | 99.4% | 101% | 96.6% | 113% | 104% | 98.3% | 108% | 105% | 112% | 112% | 97.1% | 104% | 101% | 99.7% | 102% | 101% | 118%
15 | O=C(NNc1nc2cc(F)c(F)cc2n2c(CN3CC4CNCC4C3)ccc12)c1ncccn1 (stereo unspecified) | 26% | 10.6% | 27.8% | 0.597% (active) | 2.27% (active) | 20.2% | 0.166% (active) | 15.2% | 9.75% (active) | 9.36% (active) | 24% | 9.16% (active) | 10.3% | 38.7% | 19.7% | -14.5% (active) | 6.72% (active) | 8.25% (active)
16 | COc1ccccc1NCc1cccn1Cc1ccc(F)cc1 | 96.6% | 90.4% | 92.5% | 92% | 103% | 81.5% | 79.5% | 101% | 92.8% | 110% | 90% | 111% | 101% | 89.4% | 92.5% | 104% | 98.6% | 102%
17 | CCOc1ccccc1NC1=C(Cl)C(=O)c2nc(C)ccc2C1=O | -67.8% (active) | 17.6% | 28.8% | 84.3% | 12.1% | -89.2% (active) | -43.5% (active) | 59.1% | -88.2% (active) | 99.2% | -85% (active) | 1.26% (active) | -71.4% (active) | -63.6% (active) | 32.8% | 90.7% | -37.3% (active) | -88.3% (active)
